Experimental data: PubChem BioAssay
The source made the active and inactive calls.

How the values were obtained:
[1] = tested on: Plasmodium falciparum Sir2 (PF13_0152, Sir2A); experiment: pfSir2 binders on small-molecule microarrays, primary screen, biochemical, small-molecule microarray, 635 nm fluorescence (AID 1098); details: small-molecule microarray binding, fluorescence 635 nm; higher = more signal;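 note: score merges spot fluorescence intensity with its signal-to-noise ratio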
[2] = small-molecule microarray binders of probe aDKK1, primary screen, biochemical, biotinylated probe, 635/667 nm fluorescence (AID 1099); details: higher = more signal;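 note: score merges 667nm spot fluorescence with signal to noise across triplicate slides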
[3] = small-molecule microarray binders of probe aCHRDL2, primary screen, biochemical, biotinylated probe, 635/667 nm fluorescence (AID 1100); details: higher = more signal
[4] = splicing luciferase reporter signal modulators, primary screen, spliceosome inhibition project, cell-based, HEK293, splice +/- reporter (AID 1101); details: luminescence, 24 h, higher = more signal, called active from +8 up or from −8 down;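 note: HEK293 cells carrying a splicing-competent luciferase reporter gene; test concentration not given here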
[5] = biological target: Fibroblast growth factor 10 (Homo sapiens) (UniProt O15520); experiment: FGF10 binders on small-molecule microarrays, primary screen, biochemical, small-molecule microarray, 635 nm fluorescence (AID 1102); details: FGF10 binding, fluorescence 635 nm, higher = more signal
Sequence of Fibroblast growth factor 10 (Homo sapiens) (O15520 whole entry, looked up): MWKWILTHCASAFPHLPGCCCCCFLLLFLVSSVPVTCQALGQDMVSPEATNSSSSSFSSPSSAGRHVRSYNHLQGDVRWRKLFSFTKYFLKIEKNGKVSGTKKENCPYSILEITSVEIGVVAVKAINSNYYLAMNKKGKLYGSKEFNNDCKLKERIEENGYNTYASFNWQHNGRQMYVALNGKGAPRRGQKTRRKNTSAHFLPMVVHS

[6] = tested on: glycogen synthase kinase-3 (GSK3A per assay name; protocol says GSK3B); experiment: GSK3 binders on small-molecule microarrays, primary screen, biochemical, small-molecule microarray, 635 nm fluorescence, GSK3A (AID 1103); details: small-molecule microarray binding, fluorescence 635 nm; higher = more signal; note: the record names both GSK3A and GSK3B
[7] = biological target: Epidermal growth factor receptor (Homo sapiens) (UniProt P00533); experiment: EGFR binders on small-molecule microarrays, primary screen, biochemical, small-molecule microarray, 635 nm fluorescence (AID 1104); details: EGFR binding, higher = more signal;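 note: score merges 667 nm emission intensity with spot signal to noise over triplicate slides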
Sequence of Epidermal growth factor receptor (Homo sapiens) (P00533 whole entry, looked up): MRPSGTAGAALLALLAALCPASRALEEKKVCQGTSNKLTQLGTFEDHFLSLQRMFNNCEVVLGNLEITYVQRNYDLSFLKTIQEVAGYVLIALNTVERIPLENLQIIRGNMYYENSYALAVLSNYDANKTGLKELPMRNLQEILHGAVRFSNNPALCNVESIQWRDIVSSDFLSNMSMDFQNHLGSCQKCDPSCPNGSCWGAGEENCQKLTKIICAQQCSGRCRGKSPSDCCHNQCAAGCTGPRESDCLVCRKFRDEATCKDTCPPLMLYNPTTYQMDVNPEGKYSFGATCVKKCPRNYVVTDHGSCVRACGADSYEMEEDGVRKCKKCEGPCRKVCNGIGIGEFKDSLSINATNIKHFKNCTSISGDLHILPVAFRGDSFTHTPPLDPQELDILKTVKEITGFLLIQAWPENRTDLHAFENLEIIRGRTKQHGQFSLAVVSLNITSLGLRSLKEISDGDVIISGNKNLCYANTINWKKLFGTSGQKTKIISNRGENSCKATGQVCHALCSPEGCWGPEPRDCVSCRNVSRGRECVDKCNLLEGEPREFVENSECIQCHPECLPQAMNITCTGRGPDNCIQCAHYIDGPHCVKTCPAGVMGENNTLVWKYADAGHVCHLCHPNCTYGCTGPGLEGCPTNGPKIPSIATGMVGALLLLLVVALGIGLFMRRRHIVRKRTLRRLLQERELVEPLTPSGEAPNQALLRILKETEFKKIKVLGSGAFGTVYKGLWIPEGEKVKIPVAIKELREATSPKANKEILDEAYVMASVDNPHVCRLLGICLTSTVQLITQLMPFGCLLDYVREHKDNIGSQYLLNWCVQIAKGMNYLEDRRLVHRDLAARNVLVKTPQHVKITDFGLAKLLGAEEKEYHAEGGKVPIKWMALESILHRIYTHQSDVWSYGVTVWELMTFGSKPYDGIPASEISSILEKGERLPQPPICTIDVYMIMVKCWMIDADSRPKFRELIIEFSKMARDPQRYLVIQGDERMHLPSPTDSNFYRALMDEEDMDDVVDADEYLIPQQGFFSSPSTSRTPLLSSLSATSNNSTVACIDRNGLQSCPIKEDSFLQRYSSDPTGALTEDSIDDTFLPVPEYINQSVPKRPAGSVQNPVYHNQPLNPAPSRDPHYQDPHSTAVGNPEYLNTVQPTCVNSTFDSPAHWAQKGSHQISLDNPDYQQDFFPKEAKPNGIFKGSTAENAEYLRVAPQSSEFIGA

[8] = biological target: Follistatin-related protein 3 (Homo sapiens) (UniProt O95633); experiment: FSTL3 binders on small-molecule microarrays, primary screen, biochemical, small-molecule microarray, 635 nm fluorescence (AID 1105); details: FSTL3 binding, higher = more signal;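 note: score merges emission near 667 nm and signal to noise per printed spot across three slides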
Sequence of Follistatin-related protein 3 (Homo sapiens) (O95633 whole entry, looked up): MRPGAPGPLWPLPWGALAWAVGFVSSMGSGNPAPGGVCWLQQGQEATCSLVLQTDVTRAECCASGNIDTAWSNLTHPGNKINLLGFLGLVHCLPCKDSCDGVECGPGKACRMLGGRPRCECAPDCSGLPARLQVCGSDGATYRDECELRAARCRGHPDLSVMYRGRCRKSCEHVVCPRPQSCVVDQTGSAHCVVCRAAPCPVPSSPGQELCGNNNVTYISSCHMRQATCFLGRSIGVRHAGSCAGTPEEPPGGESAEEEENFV

[9] = biological target: Dickkopf-related protein 1 (Homo sapiens) (UniProt O94907); experiment: DKK1 binders on small-molecule microarrays, primary screen, biochemical, small-molecule microarray, 635 nm fluorescence scan (AID 1106); details: DKK1 binding, higher = more signal;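 note: score merges emission near 667 nm with signal to noise over three replicate slides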
Sequence of Dickkopf-related protein 1 (Homo sapiens) (O94907 whole entry, looked up): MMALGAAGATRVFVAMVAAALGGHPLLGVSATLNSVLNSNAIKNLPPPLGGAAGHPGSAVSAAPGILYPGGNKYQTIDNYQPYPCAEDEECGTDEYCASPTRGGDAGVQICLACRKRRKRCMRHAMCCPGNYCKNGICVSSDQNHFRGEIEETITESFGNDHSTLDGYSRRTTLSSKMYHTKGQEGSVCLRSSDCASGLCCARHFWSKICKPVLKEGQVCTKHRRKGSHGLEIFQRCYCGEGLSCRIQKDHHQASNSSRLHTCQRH

[10] = tested on: Inhibin beta A chain (activin A); experiment: INHBA (activin A) binders on microarrays, primary screen, biochemical, small-molecule microarray, 635 nm fluorescence scan (AID 1107); details: small-molecule microarray binding, higher = more signal;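 note: mouse activin A protein probed at 4.33 µg/mL on printed slides; score merges bound-protein fluorescence near 667 nm with spot signal-to-noise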
[11] = tested on: Human papillomavirus type 1a protein E7 (residues 44-93); experiment: HPV1a E7 fragment binders on microarrays, primary screen, biochemical, small-molecule microarray, residues 44-93, 635 nm fluorescence (AID 1108); details: small-molecule microarray binding, fluorescence 635 nm; higher = more signal;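 note: E7 fragment applied at 1 µg/mL in TBST for 1 h at 4 C; score combines spot fluorescence with its signal to noise ratio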
[12] = modulators of HCV replicon luciferase signal, primary screen, HCV replication inhibitor project, Huh7 cells, luciferase reporter (AID 1109); details: 48 h, higher = more signal;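 note: huh7 hepatoma cells harbouring a luciferase neomycin HCV replicon reporter; luciferase luminescence as measure of HCV replicon replication; test concentration not given here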
[13] = biological target: Left-right determination factor 2 (Homo sapiens) (UniProt O00292); experiment: LEFTY2 binders on small-molecule microarrays, primary screen, biochemical, small-molecule microarray, 635 nm fluorescence scan (AID 1110); details: LEFTY2 binding, higher = more signal
Sequence of Left-right determination factor 2 (Homo sapiens) (O00292 whole entry, looked up): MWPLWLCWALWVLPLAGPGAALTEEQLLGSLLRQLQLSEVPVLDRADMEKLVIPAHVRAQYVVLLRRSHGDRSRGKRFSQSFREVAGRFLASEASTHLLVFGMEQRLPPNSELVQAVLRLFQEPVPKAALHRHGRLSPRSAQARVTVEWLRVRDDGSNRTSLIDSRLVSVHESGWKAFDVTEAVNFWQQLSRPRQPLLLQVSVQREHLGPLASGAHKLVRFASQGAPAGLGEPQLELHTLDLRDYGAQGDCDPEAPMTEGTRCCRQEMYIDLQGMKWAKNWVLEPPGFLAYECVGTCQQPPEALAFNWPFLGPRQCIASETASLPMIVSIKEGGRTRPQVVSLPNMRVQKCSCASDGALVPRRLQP

[14] = biological target: Calmodulin-1 (Homo sapiens) (UniProt P0DP23); experiment: CALM1 binders on microarrays, EGTA buffer, profiling panel, biochemical, small-molecule microarray, Cy5-labelled CALM1 (AID 1111); details: Cy5-CALM1 binding fluorescence, higher = more signal;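 note: labelled calmodulin applied in Tris saline Tween buffer holding calcium plus EGTA and DTT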
[15] = biological target: Calmodulin-1 (Homo sapiens) (UniProt P0DP23); experiment: calcium-bound CALM1 binders on microarrays, profiling panel, artefact control for SMM control-protein annotation, biochemical, small-molecule microarray, Cy5-labelled CALM1, plus calcium (AID 1112); details: Cy5-CALM1 binding fluorescence, higher = more signal;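 note: score merges spot fluorescence with signal to noise from triplicate slides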
[16] = small-molecule microarray binders of probe aWnt5a, primary screen, biochemical, biotinylated probe, 635/667 nm fluorescence (AID 1113); details: higher = more signal;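 note: score merges 667 nm fluorescence intensity with signal-to-noise per printed feature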
[17] = small-molecule microarray binders of probe aShh, primary screen, biochemical, biotinylated probe, 635/667 nm fluorescence (AID 1114); details: higher = more signal;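 note: probe is biotin-labelled aShh protein from a stem cell growth factor screen; measures binding of labelled protein to compounds printed on the slide; score merges feature fluorescence at 667 nm with signal-to-noise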
[18] = small-molecule microarray binders of probe aNog, primary screen, biochemical, biotinylated probe, 635/667 nm fluorescence (AID 1115); details: higher = more signal;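 note: probe is biotinylated aNog protein used at 0.15 µg/mL for 1 h at 4 C; z-score combines 667 nm fluorescence of each spot with its signal to noise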
[19] = biological target: Torsin-1A-interacting protein 1 (Homo sapiens) (UniProt Q5JTV8); experiment: LAP1 binders from COS7 cell lysate, primary screen, small-molecule microarray, 635/667 nm fluorescence (AID 1116); details: COS7-hLAP1 lysate binding, 635 nm fluorescence, higher = more signal
Sequence of Torsin-1A-interacting protein 1 (Homo sapiens) (Q5JTV8 whole entry, looked up): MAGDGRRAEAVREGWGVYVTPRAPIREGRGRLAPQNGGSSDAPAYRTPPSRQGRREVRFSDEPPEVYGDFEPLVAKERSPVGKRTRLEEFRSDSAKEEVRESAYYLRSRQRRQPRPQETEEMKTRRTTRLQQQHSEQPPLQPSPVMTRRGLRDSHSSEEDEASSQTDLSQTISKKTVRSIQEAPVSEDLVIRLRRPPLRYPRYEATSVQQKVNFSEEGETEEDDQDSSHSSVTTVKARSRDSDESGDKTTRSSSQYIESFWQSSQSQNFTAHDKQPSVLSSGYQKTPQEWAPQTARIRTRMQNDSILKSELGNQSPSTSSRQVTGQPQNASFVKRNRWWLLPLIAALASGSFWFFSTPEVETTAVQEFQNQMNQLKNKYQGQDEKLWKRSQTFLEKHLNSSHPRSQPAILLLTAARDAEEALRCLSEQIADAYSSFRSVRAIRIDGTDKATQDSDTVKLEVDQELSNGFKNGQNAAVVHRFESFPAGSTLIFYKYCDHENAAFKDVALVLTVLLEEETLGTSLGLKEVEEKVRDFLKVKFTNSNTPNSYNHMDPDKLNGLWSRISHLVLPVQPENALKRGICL

[20] = biological target: Alpha-bungarotoxin (Bungarus multicinctus) (UniProt P60615); experiment: alpha-bungarotoxin binders on microarray, profiling panel, artefact control for SMM control protein annotation, biochemical, small-molecule microarray, Alexa647 label, 635/667 nm fluorescence (AID 1117); details: alpha-BTX-A647 binding fluorescence, higher = more signal
Sequence of Alpha-bungarotoxin (Bungarus multicinctus) (P60615 whole entry, looked up): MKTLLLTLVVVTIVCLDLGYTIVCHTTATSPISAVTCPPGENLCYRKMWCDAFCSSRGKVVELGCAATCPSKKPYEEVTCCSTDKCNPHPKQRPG

Row | SMILES | composite z-score [1] | composite z-score [2] | composite z-score [3] | z-score [4] | composite z-score [5] | composite z-score [6] | composite z-score [7] | composite z-score [8] | composite z-score [9] | composite z-score [10] | composite z-score [11] | z-score [12] | composite z-score [13] | composite z-score [14] | composite z-score [15] | composite z-score [16] | composite z-score [17] | composite z-score [18] | composite z-score [19] | composite z-score [20]
1 | CN(C)CCCC[C@@H]1NC(=O)[C@@H]2C[C@H](C(=O)NCCCCCCNC(=O)CS)[C@H](c3ccc(O)cc3)N2C1=O | 0.73 | -0.165 | -0.294 | 1.06 (inactive) | 1.34 | 1.24 | 0.954 | 0.997 | 1.31 | 0.277 | 1.16 | 0.278 | 1.24 | -0.383 | -0.199 | -0.275 | -0.124 | -0.0174 | 0.464 | 0.136
2 | COc1ccc(C(O)C2C=CC3C(=O)NC(=O)C3N2Nc2ccc(Cl)cc2Cl)c2ccccc12 (stereo not given) | 0.828 | 0.913 | 1.15 | -0.744 (inactive) | 0.0892 | 0.15 | -0.582 | 0.483 | -0.284 | 1.14 | 0.795 | -0.0178 | -0.65 | 2.02 | 1.08 | -0.181 | -0.116 | -1.02 | 0.693 | 1.17
3 | CCOC(=O)C[C@H]1[C@H](OC(=O)Cc2ccc3c(c2)OCO3)[C@@H](NC(=O)c2ccc3ccccc3n2)c2cc(OCCCO)ccc2N1C(=O)Cc1ccc(OC)cc1 | 0.435 | 0.0621 | 0.195 | -1.8 (inactive) | 0.438 | 0.25 | -0.374 | 0.882 | 0.163 | 0.257 | 0.751 | -1.39 | 0.394 | 0.436 | 0.137 | -0.124 | 0.0723 | -0.0184 | 0.6 | 0.597
4 | COC(=O)c1cccc([C@H]2OC(=CC(=O)OC(C)C)C[C@@H](c3cccc(C(=O)OC)c3)O2)c1 | 1.26 | 0.515 | 0.284 | 0.599 (inactive) | 1.18 | 1.33 | 0.693 | 1.09 | 0.34 | 0.463 | 1.43 | -2.51 | 0.599 | 1.36 | 0.144 | 0.4 | 0.156 | -0.109 | 3.27 | 0.866
5 | O=C1C[C@@](C(=O)NCc2ccccc2)(c2ccc([N+](=O)[O-])cc2)[C@@H](c2ccc(CO)cc2)N1C1CCCCC1 | 1.34 | -0.437 | 0.538 | -1.97 (inactive) | 0.42 | 0.97 | 0.123 | 0.645 | 0.0339 | 0.953 | 0.653 | -1.24 | 0.399 | -0.175 | -0.386 | 0.0273 | 0.0697 | 0.786 | 1.46 | 1.72
6 | COc1ccc(CCNC(=O)[C@@H]2c3ccccc3C(=O)N(Cc3ccccc3OC)[C@H]2c2ccc(CO)cc2)cc1 | 1.1 | -0.381 | 0.508 | 0.295 (inactive) | 0.454 | 0.931 | 0.0744 | 0.172 | 0.0163 | 0.414 | 1.16 | -1.27 | -0.321 | 0.527 | -0.103 | -0.0398 | -0.423 | 0.938 | 0.966 | 0.75
7 | COCCOC(=O)N1C(=O)[C@@]2(c3cc(C#CCC(C(=O)OC)C(=O)OC)ccc31)[C@H](C(=O)Nc1nc3ccccc3s1)[C@H]1C(=O)O[C@H](c3ccccc3)[C@H](c3ccccc3)N1[C@@H]2c1ccc(O)cc1 | 1.42 | 0.0737 | 0.309 | -0.88 (inactive) | 1.34 | 1.3 | 0.861 | 1.41 | 1.06 | 0.157 | 1.42 | -0.146 | 1.31 | 0.975 | -0.0869 | -0.0044 | -0.043 | 0.459 | 0.706 | 1.63
8 | COC(=O)C[C@H]1O[C@@]2(C[C@@H]1[Si](C)(C)C)C(=O)N(C)c1ccccc12 | 0.0786 | -0.251 | -0.52 | -0.662 (inactive) | 0.955 | 0.59 | 0.559 | 0.612 | 0.525 | -1.08 | 1.06 | -0.83 | 0.392 | -0.197 | -0.273 | -0.0643 | -0.362 | 0.273 | -0.116 | 0.586
9 | CCCNC(=O)[C@@]1(c2ccc([N+](=O)[O-])cc2)CC(=O)N(C(C)C)[C@@H]1c1ccc(CO)cc1 | 0.928 | -0.0525 | 0.985 | -0.27 (inactive) | -0.853 | -0.664 | -1.52 | -0.546 | -0.695 | -0.251 | -0.603 | 0.0828 | -0.649 | -0.168 | 0.263 | -0.18 | -0.138 | -0.326 | -0.824 | -0.276
10 | C=C(CCCC)C(=O)CC[C@H](OC(=O)c1ccccc1-c1ccccc1C(=O)O)c1ccc(OCCO)cc1 | 1.25 | -0.253 | -0.403 | 1.02 (inactive) | 0.569 | 0.107 | 0.12 | 0.0258 | 0.248 | 1.09 | 1.34 | -2.05 | 0.849 | 0.945 | -0.898 | -0.119 | -0.154 | -0.495 | 0.479 | 1.02
11 | CCCCC(O)C1C=CC2C(=O)N(c3ccccc3)C(=O)C2N1Nc1ccc([N+](=O)[O-])cc1 (stereo not given) | 1.2 | 0.379 | 0.21 | -0.846 (inactive) | 0.435 | 1.32 | 0.0456 | 1.3 | -0.105 | 0.329 | 1.39 | -0.744 | 0.0256 | 0.521 | -0.118 | 0.0324 | 0.036 | -0.343 | 0.853 | 0.553
